From PubChem BioAssay (NCI)
“And” between values parts separate entries of the source, which are not always exact repeats. Equal entries are not always repeated. Compounds without any hit were thinned out: in the full panel of roughly 83,000, 20% have a hit.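 96-well plates, one dose, 48 hours. Percent growth reported; active if below 10.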 The source made the active and inactive calls.

These molecules were tested on MDA-MB-468 breast (assay: NCI-60 one-dose screen, 48 h (100 = growth as untreated, 0 = no growth, -100 = all killed)). Settings: 10 µM unless noted.

Compound | growth
COc1ccc(CNc2c3ccccc3nc3ccc(OC)cc23)cc1 | -14.7% (active)
CC(C)(C)c1ccc(O)c(C2CCCCC2)c1 | 111% (inactive)
COc1cccc(Cc2cc(-c3ccccc3)nn(CC(=O)c3ccccc3)c2=O)c1 | 90.6% (inactive)
CC(=O)Oc1ccccc1C(=O)Nc1cc(C(C)C)ccc1C | -5.42% (active)
COc1cccc(-c2nn(-c3ccccc3)cc2-c2ccnc(NCCCNC(=O)Nc3ccc(Cl)c(Cl)c3)c2)c1 | -42.9% (active)
Cc1c(CC(=S)N2CCOCC2)nnn1-c1cccc(C(F)(F)F)c1 | 117% (inactive)
CCCCCCCCCCCCCCCCCCOc1ccccc1CC(=O)OCC[N+]1(C)CCCC1 | -23.8% (active)
COc1cc(C2CC(c3ccc4c(c3)OCO4)=NN2c2ccccc2)cc(OC)c1OC (stereo not given) | 75.7% (inactive)
CCCCCCCCN(CCCCCCCC)C(=O)CCl | 79.9% (inactive)
Cc1cnc(C=O)c2cccc([N+](=O)[O-])c12 | 89.7% (inactive)
CCCCCCCCCCCCCCCCCC(=O)OCCCCCCCCCCCCC | 117% (inactive)
CCN1C(=O)/C(=C/C=C/N(C)c2ccccc2)SC1=S | 89.1% (inactive)
O=C1Nc2ccccc2/C1=C/c1ccc(CO)n1-c1ccc(Cl)cc1 | 27.8% (inactive)
Fc1ccc2nc(-c3ccc(-c4noc(-c5ccc(Cl)cc5)n4)cc3)[nH]c2c1 | 110% (inactive)
O=C1c2ccccc2CCc2ccccc21 | 95.2% (inactive)
C=C1CCC2C(C)(CO)C(O)CCC2(C)C1C/C=C1/C(=O)OCC1Oc1ccccc1C (stereo not given) | 60% (inactive)
CC1=Nc2cnc(Nc3ccc(OCCN4CCCCC4)cc3)nc2Nc2ccccc21 | 63.4% (inactive)
CC(C)c1ccc(COCc2cc(CN3CCCC3)c(O)c3ncccc23)cc1 | -21.1% (active)
c1ccc(COc2ccc(Nc3ncnc4c3cnn4-c3ccccc3)cc2)cc1 | 93.1% (inactive)
COC(=O)[C@@]12CC=C(C)[C@]3(C[C@H](c4ccoc4)OC3=O)[C@H]1C=C[C@@H](O)[C@@]2(O)C(=O)OC | 121% (inactive)

Compound | growth
CC12CCCCC1C(C(N)=O)C(=O)O2 (stereo not given) | 122% (inactive)
c1ccc(C(c2nc3ncncc3[nH]2)N2CSc3nc4ccccc4n3C2)cc1 (stereo not given) | 94.8% (inactive)
S=c1nc(CS)[nH]c2ccccc12 | 103% (inactive)
Cc1cc(C)c(C(=O)c2cccs2)c(C)c1 | 105% (inactive)
Nc1nc(N)c2cc(CNc3ccc(Cl)c(Cl)c3)ccc2n1 | -75.3% (active)
Cn1ccnc1CN1CCSC(C(=O)Nc2ccccc2)C1 (stereo not given) | 87.8% (inactive)
N/C(=N\N=C\c1ccc2c(c1)OCO2)N/N=C\c1ccc2c(c1)OCO2 | 98.9% (inactive)
COc1ccc(-c2nc(N/N=C/c3cccc(O)c3)nc(N3CCOCC3)c2C#N)cc1 | 87.1% (inactive)
Nc1c(N)c2ccccc2c2ccccc12 | 103% (inactive)
Cc1cc(S(=O)(=O)/N=C(\N)n2nc(C)c(C)c2C)c(SCc2ccccc2)cc1Cl | 66% (inactive)
COc1ccc(S(=O)(=O)N2CCOCC2)cc1NC(=O)c1[nH]c(C)c2c1CCCCC2=O | 105% (inactive) and 47.2% (inactive)
O=C(Nc1ccc(-c2ccnc(Nc3ccc(N4CCOCC4)cc3)n2)cc1)[C@@H]1CCCN1 | 36.2% (inactive)
COC(=O)/C=C1/SC(N2N=C(c3cccs3)CC2c2ccc(F)cc2)=NC1=O (stereo not given) | 36.7% (inactive)
CCOC(=O)c1c(C)nc2c(c1N)CC(=O)N2Cc1ccc(OC)cc1 | 36.2% (inactive)
CN1CSC(=S)N(Cc2ccccc2)C1 | 7.55% (active)
S=c1[nH]ccn1-c1ccccc1Cl | 103% (inactive)
CCOC(=O)N1C/C(=C/c2ccc(Cl)cc2)C(=O)/C(=C/c2ccc(Cl)cc2)C1 | 33.1% (inactive)
Cn1cc(-c2nnc(N)nc2-c2c[nH]c3ccc(F)cc23)c2cc(Br)ccc21 | -33.4% (active)
CC1=C[C@H]2c3c(c(O)c(O)c4oc5c(C)cccc5c(=O)c34)[C@H](c3cc(O)c(O)c4oc5c(C)cccc5c(=O)c34)[C@H]2C(C)(C)C1 | 21.6% (inactive)
CCOC(=O)/C(=C(\C)N)C1CC(=O)NC1=O (stereo not given) | 92.3% (inactive)
